# Test results as given in PubChem BioAssay.
# Potency and affinity values are given separately. Values without a mark were called inactive. Entries that show only a call come without a potency. Activity calls are given as the source filed them. How the calls were made is not given here.
# Legend:
# [1] = A549 cell cytotoxicity, dose response, cytotoxicity control, plate reader, cherry-pick, antagonist series (AID 743412)
# [2] = molecular target: Melanocortin receptor 4 (Homo sapiens) (UniProt P32245); experiment: MC4R antagonists, dose response, counter-screen for LGR2 antagonist project, cell-based, plate reader, cherry pick (AID 743444)
# [3] = HepG2 cell cytotoxicity, dose response, cytotoxicity control, plate reader, cherry-pick, antagonist series (AID 743416)
SMILES,outcome [1],outcome [2],outcome [3]
O=S(=O)(Nc1ccc(O)c2ccccc12)c1ccc(OC(F)(F)F)cc1,inactive,inactive,
Cc1noc(C)c1S(=O)(=O)Nc1ccc2c(c1)C(=O)N([C@H](C)CO)C[C@H](C)[C@H](CN(C)C(=O)Nc1ccc(F)cc1)OCCCC[C@@H](C)O2,inactive,inactive,inactive
COc1cccc(C(=O)Nc2ccc3c(c2)OC[C@@H](C)N(CC2CC2)C[C@H](C)[C@H](OC)CN(C)C3=O)c1,inactive,inactive,inactive
O=C(C[C@H]1C=C[C@@H](NC(=O)C2CCC2)[C@H](CO)O1)NCCCN1CCOCC1,inactive,inactive,inactive
Cn1cnc(S(=O)(=O)N2C[C@@H](O)COC[C@H]3O[C@H](CC(=O)NC4CCCC4)CC[C@@H]32)c1,inactive,inactive,inactive
C[C@@H]1CN([C@H](C)CO)C(=O)c2c(c3ccccc3n2C)-c2ccccc2CO[C@H]1CN(C)S(=O)(=O)c1cn(C)cn1,inactive,inactive,inactive
N#C[C@H]1[C@@H](c2ccc(C3=CCCCC3)cc2)[C@H](CO)N1C(=O)c1ccccn1,inactive,inactive,
C[C@H]1CCCCO[C@H](CN(C)C(=O)Nc2cccc3ccccc23)[C@@H](C)CN([C@@H](C)CO)C(=O)c2cc(NS(=O)(=O)c3cn(C)cn3)ccc2O1,inactive,inactive,inactive
O=C(CC1CS(=O)(=O)CC1CC(=O)Nc1ccc2c(c1)OCCO2)Nc1ccc2c(c1)OCCO2 (stereo not drawn),inactive,inactive,inactive
O=C(NCCOc1ccccc1)[C@@H]1CCCN1C(=O)c1cccs1,inactive,inactive,inactive
CCN(C(=O)COC(=O)C12CC3CC(CC(O)(C3)C1)C2)c1c(N)n(Cc2ccccc2)c(=O)[nH]c1=O,inactive,inactive,inactive
Cc1cc(Cl)ccc1OCCCC(=O)Nc1cc(S(=O)(=O)N2CCOCC2)ccc1N1CCOCC1,inactive,inactive,inactive
CC1(c2ccccc2Cl)NC(=O)N(CC(=O)N2CCc3ccccc32)C1=O (stereo not drawn),inactive,inactive,inactive
COc1ccc(-c2nc(N)n(C(=O)c3cccs3)n2)cc1,inactive,inactive,inactive
CCOC(=O)C(C)N1c2cccc3cccc(c23)S1(=O)=O (stereo not drawn),inactive,inactive,inactive
CO[C@H]1CN(C)C(=O)c2ccc(NC(=O)c3ccc(-c4ccccc4)cc3)cc2OC[C@@H](C)NC[C@@H]1C,inactive,inactive,inactive
CC(C)NC(=O)Nc1ccc2c(c1)C(=O)N([C@H](C)CO)C[C@@H](C)[C@H](CN(C)S(C)(=O)=O)OCCCC[C@H](C)O2,inactive,inactive,inactive
C[C@H](CO)N1C[C@H](C)[C@H](CN(C)C(=O)Nc2ccccc2)OCCCC[C@H](C)Oc2ccc(NC(=O)NC3CCCCC3)cc2C1=O,inactive,inactive,inactive
NCC[C@H]1CC[C@H](NS(=O)(=O)Cc2ccccc2)[C@@H](CO)O1,,inactive,inactive
C[C@H]1CCCCO[C@@H](CN(C)C(=O)Nc2ccccc2)[C@@H](C)CN([C@@H](C)CO)C(=O)c2cc(NC(=O)NC3CCCCC3)ccc2O1,,inactive,inactive

SMILES,outcome [1],outcome [2],outcome [3]
CCCNC(=O)N1[C@H](C#N)[C@H](c2ccc(C#Cc3ccc(F)cc3)cc2)[C@H]1CO,,,inactive
CC(=O)N1CCc2cc(S(=O)(=O)C(C)CC(=O)NCc3ccco3)ccc21 (stereo not drawn),,inactive,inactive
CC(=O)N1CCCCN2[C@H](CO)[C@H](c3ccc(-c4cccc(C)c4)cc3)[C@@H]2C1,,,inactive
C[C@@H]1CN([C@@H](C)CO)S(=O)(=O)c2ccc(C3=CCCC3)cc2O[C@H]1CN(C)C(=O)c1ccccc1,,inactive,inactive
Cc1ccc(S(=O)(=O)Nc2ccc3c(c2)CC(=O)N([C@H](C)CO)C[C@H](C)[C@H](CN(C)Cc2ccc(Cl)c(Cl)c2)O3)cc1,,,inactive
C[C@H](CO)N1C[C@H](C)[C@H](CN(C)C(=O)Nc2ccccc2)OCCCC[C@H](C)Oc2ccc(NC(=O)CCC(F)(F)F)cc2C1=O,,inactive,inactive
C[C@H](CO)N1C[C@H](C)[C@H](CN(C)C(=O)Nc2cccc3ccccc23)OCCCC[C@H](C)Oc2ccc(NC(=O)C3CCCCC3)cc2C1=O,,inactive,inactive
C[C@H](CO)N1C[C@H](C)[C@H](CN(C)C(=O)Nc2ccc(C(F)(F)F)cc2)OCCCC[C@H](C)Oc2ccc(NC(=O)CCC(F)(F)F)cc2C1=O,,inactive,inactive
CCOc1cc(/C=C/C(=O)Nc2ccc(C(=O)NCCN(CC)CC)cc2)ccc1OCC(C)C,,inactive,
CC[C@H](CO)Oc1cc(NCc2ccc(Cl)c(Cl)c2)c2ncn(C(C)C)c2c1,,inactive,inactive
O=C(Nc1ccc(N2CCOCC2)cc1)c1cnccn1,,,inactive
C[C@H](CO)N1C[C@H](C)[C@@H](CN(C)C(=O)Nc2ccc3c(c2)OCO3)Oc2c(cccc2N(C)C)C1=O,,inactive,inactive
Cc1ccc(-n2cc(CN(C)Cc3nccn3C)c(-c3cccc(C)c3)n2)cc1,,inactive,inactive
Cc1cc(C(=O)CSc2nnc3ccccn23)c(C)n1-c1ccccc1,,,inactive
Cc1ccc(C)c(S(=O)(=O)N(C(=O)c2ccncc2)c2ccc(OC(=O)c3ccncc3)cc2)c1,,,inactive
CCC(=O)N(C)C[C@H]1Oc2cc(C#CCC(C)C)ccc2S(=O)(=O)N([C@H](C)CO)C[C@@H]1C,,inactive,inactive
C[C@H]1CCCCO[C@@H](CN(C)C(=O)Nc2ccc3c(c2)OCO3)[C@@H](C)CN([C@@H](C)CO)C(=O)c2cc(NC(=O)NC3CCCCC3)ccc2O1,,inactive,inactive
C[C@H](CO)N1C[C@H](C)[C@H](CN(C)C(=O)Nc2ccccc2)OCCCC[C@H](C)Oc2ccc(NC(=O)Nc3ccccc3)cc2C1=O,,inactive,inactive
Cn1nnnc1Sc1ncnc2scc(-c3ccccc3C(F)(F)F)c12,,inactive,inactive
COc1ccc(NC(=O)N(C)C[C@@H]2OCCCC[C@H](C)Oc3ccc(NC(=O)C4CCCCC4)cc3C(=O)N([C@H](C)CO)C[C@@H]2C)cc1,,inactive,inactive

SMILES,outcome [1],outcome [2],outcome [3]
COc1ccc(-c2cc(-c3nnc(COC(=O)C4CC4)o3)c3ccccc3n2)cc1OC,,inactive,inactive
COCC(=O)N[C@@H]1CC[C@@H](CC(=O)NCc2ccccc2OC)O[C@@H]1CO,,inactive,inactive
C[C@H](CO)N1C[C@H](C)[C@H](CN(C)C(=O)Nc2ccc(F)cc2)OCCCC[C@H](C)Oc2ccc(NC(=O)Nc3ccc(F)cc3)cc2C1=O,,inactive,inactive
Cc1csc(NC(=O)c2ccc(N3CCCC3=O)cc2)n1,,,inactive
C[C@H](CO)N1C[C@H](C)[C@H](CN(C)C(=O)Nc2ccc3c(c2)OCO3)OCCCC[C@H](C)Oc2ccc(NC(=O)C3CCCCC3)cc2C1=O,,inactive,inactive
Cc1cnc(NC(=O)COc2ccccc2Cl)s1,,,inactive
C[C@H](CO)N1C[C@H](C)[C@H](CN(C)C(=O)Nc2ccccc2)OCCCC[C@H](C)Oc2ccc(NC(=O)C3CCCCC3)cc2C1=O,,inactive,inactive
O=C(Cc1ccncc1)NCC[C@H]1CC[C@H](NC(=O)C2CCCC2)[C@H](CO)O1,,,inactive
C[C@H](CO)N1C[C@H](C)[C@H](CN(C)C(=O)CN2CCOCC2)Oc2ncc(C#CCN(C)C)cc2C1=O,,inactive,inactive
CN(C)c1cccc(C(=O)Nc2nc3ccccc3[nH]2)c1,,,inactive
N#C[C@@H]1[C@H](c2ccc(C#CC3CCCCC3)cc2)[C@@H](CO)N1S(=O)(=O)c1ccccc1,,,inactive
Cc1ccc(S(=O)(=O)N(C)C[C@H]2Oc3cc(Br)ccc3S(=O)(=O)N([C@H](C)CO)C[C@H]2C)cc1,,inactive,inactive
O=c1cc(-c2c(F)c(F)c(F)c(F)c2F)oc2ccccc12,,inactive,inactive
COc1ccc(CCNC(=O)C2CCN(S(=O)(=O)c3ccc(Cl)cc3)CC2)cc1OC,,inactive,
O=C(Nc1ccc(N2CCOCC2)c(S(=O)(=O)Nc2ccccc2Cl)c1)c1ccc(F)cc1,,inactive,inactive
Cn1nnnc1SCC(=O)N1CCN(C(=O)c2ccco2)CC1,,inactive,inactive
Cc1cccc(-c2ccc([C@H]3[C@@H](CO)N4CCCCN(C(=O)c5ccncc5)C[C@@H]34)cc2)c1,,,inactive
COc1ccc2[nH]c3c(c2c1)CCN1C(=O)N([C@@H](C)C(=O)NCc2ccc(C)cc2)C(=O)[C@]31C,,inactive,inactive
